Where “and” joins values, the source holds several entries; their conditions need not be identical. Equal values may be shown once. Calls of active or inactive are those of the source. Calls follow the shape of the full dose curve.
Assay: qHTS drug screen for cell cycle checkpoint inhibitors in PARPi-resistant BRCA-mutant ovarian cancer cell lines. (AID 1963452)
Settings: PEO1/OlaR viability, CellTiter-Glo luminescence, 96 h; for Z-AUC: stronger effect = lower value
How it was run: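 PEO1, PEO4 and PEO1/OlaR ovarian cancer cells, 600 per well, exposed 96 h at 37C to a dilution series. Viability read by CellTiter-Glo luminescence, normalized to DMSO and empty wells; activity summarized as Z-AUC.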

[1] = measured here: PEO1 parental Z-AUC
Potency is read from the fitted curve at half-maximal effect.

| Compound | Potency | Z-AUC | Z-AUC [1] | Z-AUC (measured here: PEO4 Z-AUC) |
| --- | --- | --- | --- | --- |
| CCCC1(CCC)CCC2(CCN(CCCN(CC)CC)C2)CC1 | 3890 nM (active) |  |  |  |
| COc1cc(N2CCC(N3CCN(C)CC3)CC2)ccc1Nc1ncc(Cl)c(Nc2ccccc2P(C)(C)=O)n1 | 549 nM (active) |  |  |  |
| O=C([C@@H](Cc1cccc(C(F)(F)F)c1)NS(=O)(=O)c1cc(F)c2c(c1)CCNC2)N1CCCC1 |  | -0.343 (inactive) | -0.218 | -0.109 |
| Cc1nc(NC(=O)N2CCC[C@H]2C(N)=O)sc1-c1ccnc(C(C)(C)C(F)(F)F)c1 |  | -0.211 (inactive) and -0.86 (inactive) | -0.228 and -0.204 | -0.403 and -0.389 |
| Cc1[nH]c(/C=C2\C(=O)Nc3ccc(F)cc32)c(C)c1C(=O)NCCN1CCCC1 |  | 0.66 (inactive) | 0.734 | 0.596 |
| COc1ccccc1C(=O)Nc1cc2c(cc1N1CCCC1)n(C)c(=O)n2C |  | -1.16 (inactive) | -0.583 | -0.727 |
| CN[C@H]1CC[C@@H](c2ccc(Cl)c(Cl)c2)c2ccccc21 |  | 0.0758 (inactive) | 0.141 | -0.265 |
| Cc1c[nH]c2ncnc(N3CCC(CN)(C(=O)Nc4cccc(OC(=O)N(C)C)c4)CC3)c12 |  | -0.731 (inactive) and 0.531 (inactive) | -0.27 and -0.244 | -0.694 and 1.07 |
| CC(C)NC(=O)COc1cccc(-c2nc(Nc3ccc4[nH]ncc4c3)c3ccccc3n2)c1 | 4360 nM (active) |  | -1.21 | -1.12 |
| O=C(NCCCNC(=O)c1ccc[nH]c1=O)c1cc(-c2ccccc2)on1 |  | 0.194 (inactive) | 0.0234 | -0.178 |
| COc1ccc(-c2cnc3c(-c4cccc5ncccc45)cnn3c2)cc1 |  | -0.651 (inactive) | -0.725 | -0.465 |
| CCCCNc1ncc(-c2ccc(CN3CCOCC3)cn2)c(NC2CCC(O)CC2)n1 (stereo not drawn) |  | -1.2 (inactive) | -1.14 | -0.666 |
| COC(=O)Nc1cc(Nc2cc(NC3CC3)c3ncc(C#N)n3n2)c(Cl)c(N2CCN(C)CC2)c1 |  | -1.26 (inactive) | -0.992 | -1.22 |
| CC1(C)CN(C(=O)c2ccc(-c3cccc4nc(NC(=O)C5CC5)nn34)cc2)C1 |  | 0.782 (inactive) | 0.925 | 1.32 |
| CN1CCN(c2ccc(-c3cccc(CN4CCOCC4)c3)cc2NC(=O)c2c[nH]c(=O)cc2C(F)(F)F)CC1 |  | 0.777 (inactive) | 0.269 | 0.524 |
| CCn1c(=O)c(-c2ccc(-c3cncs3)cc2Cl)cc2cnc(Nc3ccc(N4CCN(C)CC4)cc3)nc21 |  | -1.32 (inactive) | -0.743 | -0.961 |
| N#Cc1ccc(COC[C@H]2O[C@@H](n3c(NCc4ccc(Cl)c(Cl)c4)nc4c(N)ncnc43)[C@H](O)[C@@H]2O)cc1 |  | -0.735 (inactive) | -0.265 | 0.0878 |
| Cn1ncc(Cl)c1-c1cc(C(=O)N[C@H](CN)Cc2cccc(F)c2)sc1Cl |  | 0.3 (inactive) | 0.0445 | 0.251 |
| Cn1ncnc1[C@H]1c2n[nH]c(=O)c3cc(F)cc(c23)N[C@@H]1c1ccc(F)cc1 |  | 0.447 (inactive) | -1.15 | -0.329 |
| Cc1c(F)ccc(C(=O)Nc2cc([N+](=O)[O-])ccc2N2CCN(C)CC2)c1Cl |  | 0.532 (inactive) | 0.409 | -0.0381 |
| CCNC(=O)C#Cc1ccc2c(C(=Nc3ccc(CN(C)C)cc3)c3ccccc3)c(O)[nH]c2c1 | 535 nM (active) |  | -2.66 | -2.58 |
| COc1cccc(OCCCN)c1-c1cc(Nc2cnc(C#N)cn2)n[nH]1 | 4.9 nM (active) |  | -2.4 | -2.98 |
| Cc1cc(C(=O)Nc2cc(Nc3ccc4c(/C=C/c5ccccn5)n[nH]c4c3)ccc2F)n(C)n1 |  | -1.04 (inactive) | -0.196 | -0.912 |
| Cc1ccc(NC(=O)c2ccc(CN3CCNCC3)cc2)cc1Nc1nccc(-c2cccnc2)n1 |  | 0.805 (inactive) | 0.225 | 0.453 |
| Cc1ccc(C(=O)Nc2ccc(CN3CCN(C)CC3)c(C(F)(F)F)c2)cc1C#Cc1cnc2[nH]ncc2c1 |  | -1.39 (inactive) | -0.429 | -0.168 |
| COc1ccc(-c2c(C)nn3c(NCCN4CCOCC4)cc(C)nc23)cc1OC |  | 0.717 (inactive) | 0.787 | 0.395 |
| CC#C[C@@H](CC(=O)O)c1ccc(OCc2cccc(-c3ccc(C(F)(F)F)cc3)c2)cc1 |  | 0.0821 (inactive) | 0.579 | 0.882 |
| Nc1nc(OCc2cc(Br)cs2)c2[nH]cnc2n1 |  | -0.86 (inactive) | 0.672 | 0.221 |
| CCn1c(=O)c(-c2ccc(Cl)cc2Cl)cc2cnc(Nc3ccc(N4CCNCC4)c(F)c3)nc21 |  | -0.749 (inactive) | -0.47 | -0.502 |
